Experimental data taken from PubChem BioAssay (Tox21).
Results filed as inconclusive are left out. The source made the active and inactive calls. Unless noted, the call rests on the fitted dose curve.

What was measured:
[1] = Nuclear factor erythroid 2-related factor 2/antioxidant responsive element (Nrf2/ARE) small molecule agonists: luciferase reporter gene qHTS assay in human keratinocytes (AID 1919969); further: nearly all actives have a fitted effect of over 35% in size
[2] = molecular target: Gonadotropin-releasing hormone receptor (Homo sapiens) (UniProt P30968); experiment: Human gonadotropin-releasing hormone receptor (GnRHR) small molecule agonists, calcium flux assay in GnRHR-HEK293 cells (AID 1920063); further: nearly all actives have a fitted effect of over 35% in size
Sequence of Gonadotropin-releasing hormone receptor (Homo sapiens) (P30968 whole entry, looked up): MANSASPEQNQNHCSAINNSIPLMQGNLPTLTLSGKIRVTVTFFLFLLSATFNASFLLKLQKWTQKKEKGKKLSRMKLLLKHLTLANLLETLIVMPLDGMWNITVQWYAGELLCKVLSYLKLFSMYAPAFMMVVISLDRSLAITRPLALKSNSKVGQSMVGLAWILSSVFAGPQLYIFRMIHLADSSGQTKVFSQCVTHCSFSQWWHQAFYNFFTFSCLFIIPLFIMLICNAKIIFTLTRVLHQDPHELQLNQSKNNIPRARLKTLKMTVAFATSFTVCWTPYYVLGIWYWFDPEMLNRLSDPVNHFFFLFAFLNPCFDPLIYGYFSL
Outline: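 Intracellular calcium rise is the read-out: engineered human GnRHR HEK293 cells, dye-loaded, are exposed to DMSO-dissolved compounds and fluorescence at Ex/Em 480/540 is tracked for 3 min.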

[3] = molecular target: KiSS-1 receptor (Homo sapiens) (UniProt Q969F8); experiment: Human kisspeptin (KISS1R) small molecule agonists, calcium flux assay in KISS1R-HEK293 cells (AID 1920064; active means well fitted activation curve with a large enough effect in the repeat runs)
Sequence of KiSS-1 receptor (Homo sapiens) (Q969F8 whole entry, looked up): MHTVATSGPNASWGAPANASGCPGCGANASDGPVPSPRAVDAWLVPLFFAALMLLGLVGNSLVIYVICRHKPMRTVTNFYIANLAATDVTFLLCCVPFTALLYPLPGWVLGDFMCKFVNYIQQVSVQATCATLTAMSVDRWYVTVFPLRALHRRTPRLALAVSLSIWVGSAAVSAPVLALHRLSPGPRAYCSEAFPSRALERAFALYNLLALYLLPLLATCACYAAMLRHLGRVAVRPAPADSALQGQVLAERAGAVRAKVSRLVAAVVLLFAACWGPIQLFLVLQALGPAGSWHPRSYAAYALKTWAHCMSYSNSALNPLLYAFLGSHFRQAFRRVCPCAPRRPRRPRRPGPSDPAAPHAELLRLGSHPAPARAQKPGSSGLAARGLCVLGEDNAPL
Outline: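 Concentration-response testing used 15 concentrations in triplicate on human KISS1R-expressing HEK293 cells. Calcium-dependent fluorescence (Ex/Em 480/540) was followed kinetically for 3 min after compound transfer.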

[4] = G protein-coupled receptor (GPCR) small molecule agonists, calcium flux assay: HEK293 wild type cell line counter screen (AID 1920065)
Outline: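 Fluorescence intensity signals activation. After overnight (18 h) culture and a 1 h calcium dye load at 37 C, compounds are added by pin tool and the plate read at 480/540 nm for 3 min in 1 s steps.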

[5] = p53 small molecule agonists, cell-based qHTS assay with human liver microsomes (AID 1963577);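 further: p53 response element beta-lactamase reporter cells with liver microsomes plus NADPH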
Outline: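 Reporter activation was measured by LiveBLAzer fluorescence intensity in p53RE-bla cells, which had been exposed to compounds for 16 h at 37 C alongside 0.5 mg/mL human liver microsomes and 0.5 mg/mL NADPH (final concentrations).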

[6] = p53 small molecule agonists, cell-based qHTS assay with rat liver microsomes (AID 1963578)
Outline: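 Compound in DMSO added to p53RE-bla cells 5 h post-plating; rat microsomes/NADPH 0.5 mg/mL final; 16 h, 37 C; LiveBLAzer 2 h RT.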

[7] = p53 small molecule agonists, cell-based qHTS assay with human liver microsomes: qHTS cell viability counter screen (AID 1963579); further: nearly all actives have a fitted effect of over 45% in size
Outline: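 HLM-supplemented (0.5 mg/mL final) and NADPH-supplemented (0.5 mg/mL final) p53RE-bla cultures, 4,000 cells per well, were dosed with compounds in DMSO for 16 h at 37 C; luminescent ATP detection (CellTiter-Glo, 30 min, room temperature) quantified surviving cells.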

[8] = p53 small molecule agonists, cell-based qHTS assay with rat liver microsomes: qHTS cell viability counter screen (AID 1963580); further: nearly all actives have a fitted effect of over 45% in size
Outline: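 Rat liver microsome (0.5 mg/mL final) and NADPH (0.5 mg/mL final) co-incubation with compounds for 16 h at 37 C on HCT-116 p53RE-bla cells; cytotoxicity taken from intracellular ATP luminescence.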

[9] = p53 small molecule agonists, cell-based qHTS assay: qHTS cell viability counter screen (AID 1963581); further: nearly all actives have a fitted effect of over 45% in size
Outline: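 Luminescence from CellTiter-Glo, reflecting ATP content, serves as the cytotoxicity measure; it is taken after the 2 h reporter substrate step in HCT-116 p53RE-bla cells dosed for 16 h at 37 C.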

[10] = p53 small molecule agonists, cell-based qHTS assay (AID 1963582; active means well fitted activation curve with a large enough effect in the signal ratio in the repeat runs, not every such curve was filed as active; the % refers to the signal ratio)
Outline: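 After plating, p53RE-bla cells sat 5 h in the incubator; compounds or DMSO vehicle were pinned in; a 16 h incubation at 37 C followed; FRET substrate was added and, 2 h later at RT, fluorescence was measured.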

[11] = molecular target: 5-hydroxytryptamine receptor 2A (Homo sapiens) (UniProt P28223); experiment: 5-hydroxytryptamine receptor 2A (HTR2A) small molecule antagonists, cell-based qHTS assay (AID 1963586); further: nearly all actives have a fitted effect of over 45% in size
Sequence of 5-hydroxytryptamine receptor 2A (Homo sapiens) (P28223 whole entry, looked up): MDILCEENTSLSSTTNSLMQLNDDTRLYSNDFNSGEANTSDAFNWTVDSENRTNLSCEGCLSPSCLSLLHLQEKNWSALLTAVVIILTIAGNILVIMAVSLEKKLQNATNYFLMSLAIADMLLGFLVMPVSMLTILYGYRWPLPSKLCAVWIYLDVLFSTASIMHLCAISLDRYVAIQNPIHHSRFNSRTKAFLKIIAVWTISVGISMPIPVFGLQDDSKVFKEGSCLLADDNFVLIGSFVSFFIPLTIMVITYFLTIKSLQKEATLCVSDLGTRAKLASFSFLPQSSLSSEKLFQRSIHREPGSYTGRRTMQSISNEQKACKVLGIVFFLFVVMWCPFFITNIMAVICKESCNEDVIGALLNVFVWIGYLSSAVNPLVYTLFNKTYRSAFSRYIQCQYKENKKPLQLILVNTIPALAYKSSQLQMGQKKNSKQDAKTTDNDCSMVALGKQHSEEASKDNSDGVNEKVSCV
Outline: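 CHO cells stably expressing human HTR2A were plated for 18 h at 37 C, then loaded with calcium dye for 1 h. Compounds were preincubated 5 min at room temperature before DOI (4 nM solution) was added. Kinetic fluorescence was read for 3 min.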

[12] = molecular target: 5-hydroxytryptamine receptor 2A (Homo sapiens) (UniProt P28223); experiment: 5-hydroxytryptamine receptor 2A (HTR2A) small molecule agonists, cell-based qHTS assay (AID 1963587); further: nearly all actives have a fitted effect of over 30% in size
Outline: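 Kinetic calcium-flux fluorescence (2 min, 1 sec intervals) after compound addition in agonist mode. HTR2A-CHO cells were cultured 18 h, then dye-loaded 1 h at 37 C.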

[13] = molecular target: Muscarinic acetylcholine receptor M1 (Homo sapiens) (UniProt P11229); experiment: Cholinergic receptor muscarinic 1 (CHRM1) small molecule antagonists, cell-based qHTS assay (AID 1963588); further: nearly all actives have a fitted effect of over 40% in size
Sequence of Muscarinic acetylcholine receptor M1 (Homo sapiens) (P11229 whole entry, looked up): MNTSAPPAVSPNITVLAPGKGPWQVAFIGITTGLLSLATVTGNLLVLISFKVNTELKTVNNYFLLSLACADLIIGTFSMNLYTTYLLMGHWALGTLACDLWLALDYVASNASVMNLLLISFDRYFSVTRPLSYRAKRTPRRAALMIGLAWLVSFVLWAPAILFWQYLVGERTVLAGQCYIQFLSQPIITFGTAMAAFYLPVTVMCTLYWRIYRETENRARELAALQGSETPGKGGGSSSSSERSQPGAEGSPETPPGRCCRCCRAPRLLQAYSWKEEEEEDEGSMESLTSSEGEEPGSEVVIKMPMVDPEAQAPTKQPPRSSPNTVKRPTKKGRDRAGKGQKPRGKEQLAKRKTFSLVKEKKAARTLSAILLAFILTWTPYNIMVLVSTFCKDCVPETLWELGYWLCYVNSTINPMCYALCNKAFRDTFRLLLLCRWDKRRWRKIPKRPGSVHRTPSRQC
Outline: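 Compounds were tested at 15 concentrations in three independent runs. Dye-loaded CHRM1-CHO cells were exposed 5 min at room temperature before stimulation by acetylcholine added at 50nM. Intracellular calcium was read kinetically on FDSS for 3 min.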

[14] = molecular target: Muscarinic acetylcholine receptor M1 (Homo sapiens) (UniProt P11229); experiment: Cholinergic receptor muscarinic 1 (CHRM1) small molecule agonists, cell-based qHTS assay (AID 1963589); further: nearly all actives have a fitted effect of over 35% in size
Outline: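 Fluorescent calcium dye reports M1 activation in stably transfected CHO cells. Compounds, 15 concentrations, added after 1 h dye loading at 37 C; kinetic reading at 1 sec intervals.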

[15] = cAMP Responsive Elements (CRE) small molecule agonists, cell-based qHTS assay (AID 1963590)
Outline: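 Compound exposure lasted 3 h at 37 C/5% CO2 in CRE-bla HEK 293T cells grown in assay medium with 10% dialyzed FBS and 25 mM HEPES. Reporter signal came from LiveBLAzer B/G FRET substrate, 2 h, room temperature.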

[16] = cAMP Responsive Elements (CRE) small molecule antagonists, cell-based qHTS assay (AID 1963591; active means well fitted inhibition curve with a large enough effect in the signal ratio in the repeat runs, not every such curve was filed as active; the % refers to the signal ratio)
Outline: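 Stimulation used NKH477 at a final 0.25 uM for 3 h in compound-treated CRE-bla HEK293T cells, seeded 18 h beforehand. Reporter activity was measured with LiveBLAzer B/G FRET substrate after 2 h at room temperature.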

[17] = molecular target: Beta-2 adrenergic receptor (Homo sapiens) (UniProt P07550); experiment: Adrenergic beta2 receptor (ADRB2) small molecule antagonists, cell-based qHTS assay (AID 1963592); further: series mostly up to about 92 µM; nearly all actives have a fitted effect of over 50% in size
Sequence of Beta-2 adrenergic receptor (Homo sapiens) (P07550 whole entry, looked up): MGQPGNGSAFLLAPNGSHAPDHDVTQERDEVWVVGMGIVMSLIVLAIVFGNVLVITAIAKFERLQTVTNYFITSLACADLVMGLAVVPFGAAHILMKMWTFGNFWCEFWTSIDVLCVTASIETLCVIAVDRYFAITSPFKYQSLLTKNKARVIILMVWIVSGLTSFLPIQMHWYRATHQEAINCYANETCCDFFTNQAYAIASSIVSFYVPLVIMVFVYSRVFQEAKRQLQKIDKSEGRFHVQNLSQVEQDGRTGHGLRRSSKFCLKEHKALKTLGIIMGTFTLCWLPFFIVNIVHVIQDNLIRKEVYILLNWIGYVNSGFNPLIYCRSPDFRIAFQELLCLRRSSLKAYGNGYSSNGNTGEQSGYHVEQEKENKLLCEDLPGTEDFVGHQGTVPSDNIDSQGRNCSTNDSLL
Outline: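 Assay format: CHO-ADRB2 cells, 18-20hr seeding at 37C/5% CO2, then compound plus 1nM isoproterenol agonist mix for 0.5hr RT. Homogeneous time-resolved fluorescence cAMP detection after 1hr, expressed as 665/615 nm ratio.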

[18] = molecular target: D(2) dopamine receptor (Homo sapiens) (UniProt P14416); experiment: Dopamine D2 receptor (DRD2) small molecule agonists, cell-based qHTS assay (AID 1963594); further: nearly all actives have a fitted effect of over 35% in size
Sequence of D(2) dopamine receptor (Homo sapiens) (P14416 whole entry, looked up): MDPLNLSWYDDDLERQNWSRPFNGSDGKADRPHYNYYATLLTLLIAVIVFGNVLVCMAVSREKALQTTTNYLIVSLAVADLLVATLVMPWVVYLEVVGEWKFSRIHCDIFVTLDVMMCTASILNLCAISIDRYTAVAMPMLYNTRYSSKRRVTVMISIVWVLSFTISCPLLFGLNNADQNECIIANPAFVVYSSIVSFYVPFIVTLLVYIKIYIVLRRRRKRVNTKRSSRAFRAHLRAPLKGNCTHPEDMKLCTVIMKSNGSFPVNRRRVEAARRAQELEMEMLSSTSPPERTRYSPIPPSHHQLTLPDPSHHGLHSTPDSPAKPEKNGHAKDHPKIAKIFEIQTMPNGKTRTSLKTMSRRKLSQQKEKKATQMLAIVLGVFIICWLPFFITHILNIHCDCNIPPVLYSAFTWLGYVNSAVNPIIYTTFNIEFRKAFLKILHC
Outline: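 cAMP accumulation in DRD2-HEK293 cells measured by HTRF after 1 h detection; compounds added 10 min before NKH477 (200nM […]) forskolin-analogue stimulation, 30 min at room temperature, with Ro20-1724 present at 0.1 mM final.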

[19] = molecular target: D(2) dopamine receptor (Homo sapiens) (UniProt P14416); experiment: Dopamine D2 receptor (DRD2) small molecule antagonists, cell-based qHTS assay (AID 1963595; active means well fitted inhibition curve with a large enough effect in the signal ratio in the repeat runs, with a control signal flat; the % refers to the signal ratio)
Outline: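 In this cell-based antagonist screen, compounds act for 10 min at room temperature before a 30 min challenge with 12 nM quinpirole and 200 nM NKH477. cAMP is quantified by HTRF competition in DRD2-HEK293 cells containing 0.1 mM Ro20-1724.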

[20] = molecular target: Beta-2 adrenergic receptor (Homo sapiens) (UniProt P07550); experiment: Adrenergic beta2 receptor (ADRB2) small molecule agonists, cell-based qHTS assay (AID 1963593);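 further: CHO cells stably overexpressing human ADRB2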
Outline: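 CHO cells stably over-expressing ADRB2 were plated overnight at 37C, then dosed with compounds plus a stimulation mix containing 100uM IBMX and 25uM Ro-20-1724 for 0.5hr at room temperature. cAMP was measured by HTRF competition, 1hr.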

Measured: Potency

O=C/C=C/c1ccco1
not listed: [19] | [20]
inactive: all other assays above

N#Cc1ccc(O)cc1
not listed: [10] | [20]
inactive: all other assays above

NC1(c2ccccc2)CCCCC1
not listed: [7] | [9] | [19]
inactive: all other assays above

N#Cc1ccccc1Cl
not listed: [14] | [20]
inactive: all other assays above

CCC(Br)(CC)C(=O)NC(N)=O
not listed: [9]
inactive: all other assays above

CCC(C)C(C)(COC(N)=O)COC(N)=O (configuration not stated)
not listed: [14] | [17] | [20]
inactive: all other assays above
